T cruzi growth-1 – T. cruzi proliferation inhibition. hit rate 5.9% among 77,000. T. cruzi beta-gal in NIH3T3, GalScreen luminescence, 90 h. inhibition, % at 8.34 µM;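 active means mean inhibition above about 93%, with at least 55% of replicates each passing it, limit read from the data, passing the limit was not always enough; inconclusive means only one of those two conditions holds; inactive means neither condition holds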
Pf Dd2 inh – inhibitors of Plasmodium falciparum Dd2 growth. AID 1159554. activity change, % at 10 µM. P. falciparum Dd2 growth, SYBR Green, 72 h; active compounds read low. hit rate 2.3% among 94,000; in the data active means activity change below about -80%; inconclusive means no clear call, values can overlap the other calls
C diff growth – C. difficile growth inhibition. growth activity, negative = inhibition, % at 16 µg/mL (by protocol). hit rate 0.25% among 86,000. Clostridium difficile clinical isolate growth, OD600, 24 h; active compounds read low;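 active means mean growth activity at or below -80% and every replicate also at or below -80%; inconclusive means mean at or below -80% but some replicate above -80%; inactive means mean growth activity above -80%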;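 further: 0% = DMSO wells and -100% = levofloxacin 16 µg/mL wells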
T cruzi growth-2 – Trypanosoma cruzi proliferation inhibition; shares compounds with T cruzi growth-1; T. cruzi beta-gal in NIH3T3, GalScreen luminescence, 90 h; inhibition, % at 8.35 µM; hit rate 72% among 5,600;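 active means mean replicate inhibition above about 95% and at least 55% of replicates individually reaching it, limit read from the data; inconclusive means only one of the two criteria is met; inactive means neither criterion is met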
T cruzi growth-3 – blocks T. cruzi growth in NIH3T3 host cells; shares compounds with T cruzi growth-1; T. cruzi beta-gal in NIH3T3, GalScreen luminescence, 90 h; inhibition, % at 2.09 µM; hit rate 21% among 5,600;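 active means mean inhibition above about 95%, with at least 55% of replicates also reaching it, limit read from the data; inconclusive means meets just one of the two conditions; inactive means meets neither condition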;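 further: plate controls were neutral control median for no effect and positive control median for full effect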
NIH3T3 tox – kills mouse NIH/3T3 fibroblasts; shares compounds with T cruzi growth-1; NIH/3T3 viability, CellTiter-Glo ATP luminescence, 90 h; cytotoxicity (signal decrease), % at 8.35 µM; hit rate 14% among 5,600;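 active means mean signal decrease across replicates above about 35% based on untreated-well scatter, with enough replicates individually passing, limit read from the data; inconclusive means no rule stated though some were filed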;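 further: 0% = median of neutral control wells and 100% = median of positive control wells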
3T3 cytotox 2 – kills mouse NIH/3T3 fibroblasts. shares compounds with T cruzi growth-1. inhibition, % at 24.9 µM. hit rate 56% among 5,600. NIH/3T3 viability, CellTiter-Glo ATP luminescence, 90 h;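 active means mean loss of cell viability signal at or above a set limit, and enough replicates individually reaching it; inconclusive means meets only the mean limit or only the replicate share; inactive means meets neither condition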;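 further: 0% = median of neutral control wells and 100% = median of positive control wells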
The depositor's hits bear a star; ? = inconclusive; · = no result given; ! = not active in a repeat. The list is not random: actives were taken first. Their share in the collection is about 6.8%.

SMILES | T cruzi growth-1 | Pf Dd2 inh | C diff growth | T cruzi growth-2 | T cruzi growth-3 | NIH3T3 tox | 3T3 cytotox 2
C[C@@H]1CCCCO[C@@H](CN(C)C(=O)Nc2ccccc2)[C@H](C)CN([C@H](C)CO)C(=O)c2cc(NC(=O)Nc3ccccc3)ccc2O1 | 99* | -50 | -2 | 108* | 60 | 2 | 3
C[C@@H]1CN([C@@H](C)CO)C(=O)c2cc(NC(=O)CCC(F)(F)F)ccc2O[C@@H](C)CCCCO[C@H]1CN(C)Cc1ccc(C(F)(F)F)cc1 | 70 | -67 | 10 | · | · | · | ·
COCC(=O)N1[C@H](C#N)[C@@H](c2ccc(C#Cc3ccccc3F)cc2)[C@H]1CO | 101* | -11 | 7 | 98* | 34 | -1 | 2
CCc1csc(N2[C@H](CO)[C@H](c3ccc(-c4ccc(F)cc4)cc3)[C@@H]2C#N)n1 | 98* | -2 | 5 | 108* | 43 | 21 | 91*
C[C@H]1CN([C@@H](C)CO)C(=O)Cc2cc(NC(=O)Cc3ccccc3)ccc2O[C@@H]1CN(C)Cc1ccncc1 | · | -4 | 4 | · | · | · | ·
CN(C)CC(=O)Nc1ccc2c(c1)[C@H]1C[C@H](CC(=O)NCc3cccnc3)O[C@@H](CO)[C@H]1O2 | 12 | 15 | -3 | · | · | · | ·
C[C@@H]1CN([C@@H](C)CO)C(=O)c2cc(NC(=O)CCCCCC(=O)Nc3ccccc3N)ccc2O[C@@H]1CN(C)CC1CCCCC1 | · | -63 | -4 | · | · | · | ·
O=C(CC1CC1)N1CC[C@@H]2[C@@H](CO)Nc3ccc(-c4ccc(F)cc4)cc3[C@@H]21 | ? | 7 | 0 | 104* | 64 | 18 | 12
CNC(=O)C[C@H]1CC[C@H]2[C@@H](COc3ccc(NC(=O)c4ccccc4OC)cc3C(=O)N2C)O1 | 4 | -3 | 8 | · | · | · | ·
CCCN(C)C[C@H]1Oc2cc(C#Cc3ccc(F)cc3)ccc2S(=O)(=O)N([C@H](C)CO)C[C@@H]1C | 31 | -8 | 5 | · | · | · | ·
COc1ccc(S(=O)(=O)Nc2ccc3c(c2)C(=O)N([C@@H](C)CO)C[C@@H](C)[C@@H](CN(C)S(=O)(=O)c2cccs2)OCCCC[C@H](C)O3)cc1 | 22 | -54 | -11 | · | · | · | ·
O=C(C[C@@H]1CC[C@@H](NC(=O)Nc2ccccc2F)[C@H](CO)O1)NCc1ccccc1 | -13 | 18 | -3 | · | · | · | ·
C[C@H](CO)N1C[C@H](C)[C@H](CN(C)Cc2ccc(Oc3ccccc3)cc2)Oc2ccc(NC(=O)Cc3cn(C)c4ccccc34)cc2C1=O | ? | -56 | 15 | 104* | 59 | 24 | 43*
C[C@@H]1CN([C@H](C)CO)C(=O)c2cc(C#Cc3ccccc3F)cnc2O[C@H]1CN(C)S(=O)(=O)c1ccccc1 | 126* | -38 | -3 | 109* | 87 | ? | 35*
C[C@@H]1CN([C@@H](C)CO)C(=O)c2cc(NS(=O)(=O)c3ccc(F)cc3)ccc2O[C@@H](C)CCCCO[C@@H]1CN(C)Cc1ccc2c(c1)OCO2 | 119* | -73 | · | 106* | 45 | 17 | 97*
C[C@@H]1CN([C@@H](C)CO)S(=O)(=O)c2ccc(-c3ccccc3)cc2O[C@H]1CN(C)S(=O)(=O)c1ccccc1F | 124* | -84* | -1 | 99* | 105* | 56* | 66*
COCC(=O)N(C)C[C@@H]1Oc2ncc(C#C[C@@H](C)O)cc2C(=O)N([C@@H](C)CO)C[C@H]1C | 11 | · | -5 | · | · | · | ·
C[C@H]1CN([C@@H](C)CO)S(=O)(=O)c2ccc(-c3ccncc3)cc2O[C@H]1CN(C)C(=O)c1cccc(F)c1 | 105* | -44 | 11 | 102*! | 76 | 5 | 19
Cc1ccc(S(=O)(=O)N(C)C[C@@H]2OCCCC[C@@H](C)Oc3ccc(NS(=O)(=O)c4ccc(F)cc4)cc3C(=O)N([C@@H](C)CO)C[C@@H]2C)cc1 | 102* | -76 | 9 | 105* | 90 | -27 | 12
C[C@@H]1CN([C@@H](C)CO)C(=O)c2cc(NC(=O)CCC(F)(F)F)ccc2O[C@@H](C)CCCCO[C@@H]1CN(C)S(=O)(=O)c1cccs1 | 39 | -63 | 6 | · | · | · | ·
COc1ccc2c3c(n(C)c2c1)[C@@H](CO)N(Cc1nccs1)CC31CN(C(C)=O)C1 | · | -14 | 1 | · | · | · | ·
Cc1ccc(S(=O)(=O)Nc2cccc3c2O[C@@H](CN(C)Cc2ccc(C(=O)Nc4ccccc4N)cc2)[C@H](C)CN([C@@H](C)CO)C3=O)cc1 | · | -72 | 6 | · | · | · | ·
COc1ccc(NC(=O)Nc2ccc3c(c2)C(=O)N([C@H](C)CO)C[C@H](C)[C@H](CN(C)C(=O)Nc2ccc(F)cc2)OCCCC[C@H](C)O3)cc1 | 73 | 5 | -4 | · | · | · | ·
C[C@H]1CCCCO[C@H](CN(C)C(=O)Nc2ccccc2)[C@@H](C)CN([C@@H](C)CO)C(=O)c2cc(NS(=O)(=O)c3ccc(Cl)cc3)ccc2O1 | ? | -84* | -1 | 103* | 37 | -38 | -18
CCNC(=O)c1cc2c(c(-c3cccc(-c4cc5ccccc5o4)c3)n1)[C@@H](CCO)N(C(=O)NC(C)C)C2 | · | -76 | -14 | · | · | · | ·
SMILES | T cruzi growth-1 | Pf Dd2 inh | C diff growth | T cruzi growth-2 | T cruzi growth-3 | NIH3T3 tox | 3T3 cytotox 2
C[C@H]1CN([C@@H](C)CO)C(=O)Cc2cc(NC(=O)CCCCCC(=O)Nc3ccccc3N)ccc2O[C@H]1CN(C)S(=O)(=O)c1ccc(F)cc1 | 32 | -78 | -5 | · | · | · | ·
O=C(C[C@H]1CC[C@H]2[C@@H](COC[C@H](O)CN2C(=O)Nc2ccccc2)O1)NCc1ccncn1 | -64 | · | 5 | · | · | · | ·
O=C(NC[C@H]1N[C@H](CO)[C@@H]1c1ccc(C2=CCCCC2)cc1)c1cccc(F)c1 | 85 | -19 | 30 | · | · | · | ·
O=C(C[C@H]1C[C@H]2c3cc(NC(=O)C4CCC4)ccc3O[C@H]2[C@H](CO)O1)NCCN1CCCCC1 | 14 | 7 | · | · | · | · | ·
COc1ccc(CN(C)C[C@@H]2Oc3c(NC(=O)Nc4ccc(C(F)(F)F)cc4)cccc3C(=O)N([C@H](C)CO)C[C@H]2C)cc1 | · | 4 | 2 | · | · | · | ·
COc1ccc(NC(=O)Nc2ccc3c(c2)CC(=O)N([C@H](C)CO)C[C@@H](C)[C@@H](CN(C)C(=O)Nc2cccc4ccccc24)O3)cc1 | 32 | -35 | -7 | · | · | · | ·
CCNC(=O)C[C@H]1C=C[C@@H](NC(=O)C2CC2)[C@H](CO)O1 | · | -4 | 2 | · | · | · | ·
CN1c2ccc(C3=CCCCC3)cc2[C@@H]2[C@@H](CCN2S(=O)(=O)c2ccc(F)cc2)[C@H]1CO | 71 | -14 | 1 | · | · | · | ·
CC=Cc1ccc2n(c1=O)C[C@@H]1[C@@H](CO)[C@H](C(=O)N3CCOCC3)N(Cc3ccccc3)[C@H]21 (mixture of isomers) | 101* | -4 | 0 | 100* | 6 | 9 | 13
Cc1noc(C)c1NC(=O)Nc1ccc2c(c1)CC(=O)N([C@H](C)CO)C[C@@H](C)[C@H](CN(C)C(=O)NC1CCCCC1)O2 | 0 | 38 | -2 | · | · | · | ·
O=C(c1ccccc1F)N1CC[C@@H]2[C@H](CO)Nc3ccc(C#Cc4ccccc4)cc3[C@@H]21 | 87 | -16 | 1 | · | · | · | ·

Screening results from PubChem.
